Laboratory results published in PubChem BioAssay (EPA / NIEHS).
“And” between values parts separate entries of the source, which are not always exact repeats. Equal values may be shown once. The source holds several records for some structures; these can differ, active in one and inactive in another. The source made the active and inactive calls. Rule for the calls: active = hit-call score of the fitted dose curve at least 0.9, where 1 is the maximum; inactive = score below 0.9.

Assays:
[1] = read-out: Interleukin-1 alpha (IL1a), IL1A (gene 3552); assay: BSK_KF3CT_IL1a: BioMAP Diversity Plus: KF3CT Assay for Interleukin-1 alpha (IL1a) Biomarker Activity (AID 2283070); conditions: primary human keratinocytes with fibroblasts; actives raise or lower the signal
Procedure, shortened: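 Primary human keratinocyte plus foreskin fibroblast co-culture, dosed and measured at 24 h in 96-well plates. IL-1a level quantified by ELISA; bidirectional fit relative to DMSO.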

[2] = read-out: TIMP metallopeptidase inhibitor 2 (TIMP2), TIMP2 (gene 7077); assay: BSK_KF3CT_TIMP2: BioMAP Diversity Plus: KF3CT Assay for TIMP metallopeptidase inhibitor 2 (TIMP2) Biomarker Activity (AID 2283071); conditions: primary human keratinocytes with fibroblasts; actives raise or lower the signal
Procedure, shortened: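 Keratinocyte–fibroblast co-culture, 24 h exposure; TIMP-2 ELISA, DMSO-normalised bidirectional fit. Parallel SRB (0.1%, TCA-fixed, 560 nm) total-protein staining gauges cytotoxicity.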

[3] = read-out: C-C motif chemokine 2 (Homo sapiens) (UniProt P13500); assay: BSK_KF3CT_MCP1: BioMAP Diversity Plus: KF3CT Assay for Monocyte Chemoattractant Protein 1 (MCP1/CCL2) Biomarker Activity (AID 2283073); conditions: primary human keratinocytes with fibroblasts; actives raise or lower the signal
Procedure, shortened: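 Keratinocytes and foreskin fibroblasts were co-cultured, dosed with chemical, and sampled 24 h later. MCP-1 was quantified by ELISA, and the endpoint was analyzed with bidirectional fitting using DMSO as negative control.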

[4] = read-out: Matrix Metallopeptidase 9 (MMP9), MMP9 (gene 4318); assay: BSK_KF3CT_MMP9: BioMAP Diversity Plus: KF3CT Assay for Matrix Metallopeptidase 9 (MMP9) Biomarker Activity (AID 2283074); conditions: primary human keratinocytes with fibroblasts; actives raise or lower the signal;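 for AC50: MMP9 protein level quantified by ELISA in the co-culture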
Procedure, shortened: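 Human keratinocyte and foreskin fibroblast co-culture exposed to chemicals for 24 h; MMP9 biomarker measured by ELISA, bidirectional fitting relative to DMSO; cytotoxicity tracked by SRB total protein staining in parallel cultures.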

[5] = read-out: urokinase plasminogen activator (uPA), PLAU (gene 5328); assay: BSK_KF3CT_uPA: BioMAP Diversity Plus: KF3CT Assay for urokinase plasminogen activator (uPA) Biomarker Activity (AID 2283075); conditions: primary human keratinocytes with fibroblasts; actives raise or lower the signal
Procedure, shortened: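 Primary human keratinocyte/foreskin fibroblast co-culture exposed to chemical; uPA measured by ELISA at 24 h. Bidirectional fit versus DMSO, with parallel SRB total-protein staining for cytotoxicity.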

CD40, CD40 (gene 958) = assay: BSK_LPS_CD40: BioMAP Diversity Plus: LPS Assay for CD40 Biomarker Activity (AID 2283076); conditions: primary human HUVEC with PBMC; actives raise or lower the signal
Procedure, shortened: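 CD40 signal, measured by ELISA, is fitted in both directions relative to DMSO vehicle. The system is an LPS-driven human vascular primary co-culture of endothelial cells and PBMC, sampled 24 h after compound addition.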

[6] = read-out: E-selectin (Homo sapiens) (UniProt P16581); assay: BSK_LPS_Eselectin: BioMAP Diversity Plus: LPS Assay for Eselectin Biomarker Activity (AID 2283077); conditions: primary human HUVEC with PBMC; actives raise or lower the signal
Procedure, shortened: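 Signal of E-selectin, detected by ELISA, served as the endpoint; cells were umbilical vein endothelium with PBMC, read 24 h after treatment. DMSO defined baseline, and both increases and decreases were fitted.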

[7] = read-out: Interleukin-8 (IL8), CXCL8 (gene 3576); assay: BSK_LPS_IL8: BioMAP Diversity Plus: LPS Assay for Interleukin-8 (IL8) Biomarker Activity (AID 2283078); conditions: primary human HUVEC with PBMC; actives raise or lower the signal
Procedure, shortened: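 Endothelial cells and PBMC from human donors are co-cultured, treated with chemicals and LPS, then assayed for IL-8 by ELISA after 24 h. Parallel SRB staining (0.1% SRB after 10% TCA fixation, 560 nm) flags cytotoxicity.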

[8] = BSK_LPS_SRB: Viability Assessment in the BioMAP Diversity Plus: LPS Assay (AID 2283079); conditions: primary human HUVEC with PBMC;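 note: total protein by sulforhodamine B absorbance as a cytotoxicity measure; measured one day after compound addition; fitted in both directions against DMSO so loss or gain of signal counts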
Procedure, shortened: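 Overt cytotoxicity was gauged by sulforhodamine B total-protein staining in a primary human vascular endothelial and mononuclear cell co-culture 24 h post-dosing. Activity was fitted in both directions relative to DMSO.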

[9] = read-out: Transforming growth factor beta 1 (TGFb1), TGFB1 (gene 7040); assay: BSK_KF3CT_TGFb1: BioMAP Diversity Plus: KF3CT Assay for Transforming growth factor beta 1 (TGFb1) Biomarker Activity (AID 2283072); conditions: primary human keratinocytes with fibroblasts; actives raise or lower the signal
Procedure, shortened: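 Signal changes in either direction, relative to DMSO, define activity here. TGF-b1 is read by ELISA from a human keratinocyte-fibroblast co-culture 24 h post-dose.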

Measured: AC50

Chain of E-selectin (Homo sapiens) (P16581 whole entry, looked up): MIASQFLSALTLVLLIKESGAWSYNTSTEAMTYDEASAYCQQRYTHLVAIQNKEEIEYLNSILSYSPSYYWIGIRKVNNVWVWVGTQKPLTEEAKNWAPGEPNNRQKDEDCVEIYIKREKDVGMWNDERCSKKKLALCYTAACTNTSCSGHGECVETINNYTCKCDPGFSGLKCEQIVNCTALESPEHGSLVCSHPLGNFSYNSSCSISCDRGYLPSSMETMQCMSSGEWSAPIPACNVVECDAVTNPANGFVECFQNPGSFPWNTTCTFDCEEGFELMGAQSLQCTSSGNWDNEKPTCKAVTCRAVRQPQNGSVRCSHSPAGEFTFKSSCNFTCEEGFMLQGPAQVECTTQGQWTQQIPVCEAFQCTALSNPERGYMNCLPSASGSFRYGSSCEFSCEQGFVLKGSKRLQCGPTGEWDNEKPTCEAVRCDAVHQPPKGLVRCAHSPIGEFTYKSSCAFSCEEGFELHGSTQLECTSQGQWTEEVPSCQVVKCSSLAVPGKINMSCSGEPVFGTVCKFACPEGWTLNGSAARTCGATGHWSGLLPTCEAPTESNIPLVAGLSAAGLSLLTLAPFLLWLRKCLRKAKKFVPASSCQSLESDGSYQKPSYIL

OCC(O)CC(F)(F)C(F)(F)C(F)(F)C(F)(F)C(F)(F)C(F)(F)C(F)(F)C(F)(F)F (stereo unspecified)
active: [1] 0.166 µM
inactive: [1] | [2] | [3] | [4] | [5] | CD40, CD40 (gene 958) | [6] | [7] | [8]

CC(C)CCCC(C)CCO (stereo unspecified)
inactive: CD40, CD40 (gene 958) | [6] | [7] | [8]
active: [1] 34.4 µM | [2] 30.5 µM | [9] 30.1 µM | [3] 33.5 µM | [4] 36.4 µM | [5] 36.1 µM

O=C(O)CCC(F)(F)C(F)(F)C(F)(F)C(F)(F)C(F)(F)C(F)(F)C(F)(F)F
not listed: [9]
inactive: all other assays above

O=C=Nc1cccc2c(N=C=O)cccc12
not listed: [1]
inactive: all other assays above

O=C(Cl)C(F)(F)C(F)(F)C(F)(F)C(F)(F)C(F)(F)C(F)(F)C(F)(F)F
active: [7] 20.2 µM and 16.6 µM
inactive: [1] | [2] | [3] | [4] | [5] | [6] | [7] | [8]

O=C(O)C(F)(F)C(F)(F)C(F)(F)OC(F)(F)F
not listed: [9]
inactive: all other assays above

O=S(=O)(O)CCC(F)(F)C(F)(F)C(F)(F)C(F)(F)F
not listed: [9]
inactive: all other assays above

O=C=NCc1cccc(CN=C=O)c1
inactive: all assays above

CCN(CC)c1ccc(C=O)c(O)c1
not listed: [1]
inactive: all other assays above

O=C(Cl)C(F)(F)C(F)(F)C(F)(F)C(F)(F)C(F)(F)C(F)(F)F
inactive: [1] | [2] | [3] | [4] | [5] | [6] | [7] | [8]
active: [4] 18.3 µM | [7] 50.3 µM

C=CC(=O)OCC(F)(F)C(F)(F)C(F)(F)C(F)(F)C(F)(F)C(F)(F)C(F)(F)C(F)F
active: [3] 30 µM
inactive: [1] | [2] | [3] | [4] | [5] | [6] | [7] | [8]

O=C1c2c(O)ccc(Nc3ccc(CCO)cc3)c2C(=O)c2c([N+](=O)[O-])ccc(O)c21
active: [2] 0.54 µM | [4] 20 µM | CD40, CD40 (gene 958) 8.34 µM | [6] 20 µM | [8] 3.97 µM
inactive: [1] | [9] | [3] | [5] | [7]

CCN(CC)c1ccc(C=O)cc1
not listed: [1]
inactive: all other assays above

FC(F)(F)C(F)(F)C(F)(F)C(F)(F)C(F)(F)C(F)(F)C(F)(F)CCI
inactive: [1] | [2] | [3] | [4] | [5] | [6] | [7] | [8]
active: [3] 3.94 µM

Nc1cc([N+](=O)[O-])cc(Cl)c1O
inactive: all assays above
